In all, about 58,000 sequences went through this assay and about 4,000 (6.9%) were called active. Cut-off read from the data, not from the text of the source: active = GI50 up to about 1.1 µM and inactive = higher. The list is a sample of the results. Measured potencies and affinities stand elsewhere.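 Values below derive from 48-hour exposures of cells grown in 96-well plates, with endpoints linearly interpolated between the two concentrations bracketing the appropriate inhibition level. GI50: concentration for 50% inhibition of growth.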
These substances were tested on SF-295 (assay: NCI tumour cell line growth inhibition, 48 h).
Work on “mu-(1,7-nanodiamine-N,N')bis-(cis-aminedichloroplatimum (II)), CHEMBL2146215” yielded a GI50 of 14.3 µM. “[Bis(aminomethyl)tetramethylenesilane]dichloropaltinum(II), CHEMBL2146205” gave a GI50 of 27.7 µM. “[Bis(aminomethyl)pentamethylenesilane]tetrachloropaltinum(IV), CHEMBL2146204” was tested, and the GI50 was 3.3 µM. In the case of “[Bis(aminomethyl)dimethylsilane]tetrachloroplatinum(IV), CHEMBL2146190”, the GI50 is reported as 4.39 µM. For “[Bis(aminomethyl)pentamethylenesilane]dichloropaltinum(II), CHEMBL2146202”, the GI50 was 2.65 µM. With “cis-Bis[[(trimethylsilyl)methyl]amino]tetrachloroplatinum(IV), CHEMBL2146191” the GI50 was 13.7 µM. With “[Bis(aminomethyl)tetramethylenesilane]tetrachloropaltinum(IV), CHEMBL2146189” the GI50 was 5.25 µM. “[Bis(aminomethyl)ethylmethylsilane]tetrachloroplatinum(IV), CHEMBL2146192” gave a GI50 of 3.17 µM. In the case of “[Bis(aminomethyl)dimethylsilane]dichloroplatinum (II), CHEMBL2146201”, the GI50 is reported as 11.9 µM. CISPLATIN, CHEMBL11359 was tested, and the GI50 was 0.912 µM. Substance “[Bis(aminomethyl)diethylsilane]tetrachloroplatinum(IV), CHEMBL2146203” has a GI50 of 3.37 µM.
